Source: PubChem BioAssay
This is a sample that favours compounds with a hit; in the whole collection about 5.2% have one here.
ALR inh: inhibitors of human sulfhydryl oxidase ALR. AID 485317. purified ALR, DTT oxidation, H2O2 HRP-luminol luminescence. inhibition, % (concentration not given with the values). 290,000 compounds, 3.8% hits;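 active = mean replicate inhibition above about 79%, with every replicate also reaching it, limit read from the data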
A3G deaminase: blocks human APOBEC3G single-stranded DNA deamination; Q9HC16; recombinant A3G, ssDNA deamination FAM/TAMRA fluorescence; inhibition, % at 20 µM; 330,000 compounds, 0.28% hits;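 active = inhibition of at least 40% at 20 µM, with no more than 30% in the related APOBEC3A deaminase screen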;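 also: plate controls were DMSO wells with A3G for no effect and wells lacking A3G enzyme for full effect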
PfM18AAP inh: PfM18AAP enzyme inhibition | recombinant PfM18AAP, H-Glu-NHMec fluorogenic cleavage | AID 1822 | inhibition, % at 7.35 µM | 290,000 compounds, 1.2% hits;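 active = inhibition above the campaign mean inhibition over all tested compounds plus 3 SD, cut at about 28% in these data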;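 also: 0% = plate median of test compound wells and 100% = 2 mM ZnCl2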
CR mimetic SO: lowers age-related superoxide in aged yeast cells | S. cerevisiae aged cells, superoxide DHE fluorescence; active compounds read low | superoxide response (% of plate mean), % at 10 µM | 330,000 compounds, 0.18% hits | AID 2690;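 active = superoxide response under a set limit, about three screen SD below normal, cut at about 65% in these data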;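 also: yeast aged for seven days with compound at 30 °C before DHE staining; 100% = average MFI of all compound-treated wells on the plate with controls excluded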
APOBEC3A inh: blocks human APOBEC3A ssDNA deamination. P31941. recombinant A3A, FAM/TAMRA ssDNA deamination fluorescence. inhibition, % at 20 µM. 330,000 compounds, 0.41% hits. AID 493011;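 active = at least 40% inhibition at 20 µM here, with at most 30% in a related deaminase screen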;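 also: plate controls were A3A with DMSO for no effect and wells lacking A3A enzyme for full effect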
NRP1-CendR mod: modulators of CendR peptide binding to human neuropilin-1 | AID 602438 | inhibition, % at 25 µM | 360,000 compounds, 0.85% hits | O14786 | FAM-RPARPAR peptide binding to NRP-1, fluorescence polarization;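 active = inhibition or corrected inhibition above about 18%, plus a signal ratio from 0.5 to 1.5, limit read from the data, passing the limit was not always enough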
A3G conf: APOBEC3G (human) deaminase inhibition, confirmed; inhibition, % at 20 µM; shares compounds with A3G deaminase; 890 compounds, 72% hits; recombinant A3G ssDNA deaminase, UDG/FAM-TAMRA fluorescence;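 active = inhibition reaching a set limit in any replicate at 20 µM, the limit being 80% of the first screen's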
UDG A3G counter: E. coli UDG inhibition in APOBEC3G counter-screen. UDG counterscreen, FAM/TAMRA oligo fluorescence. AID 504715. 710 tested, under 10 active. inhibition, % at 20 µM. shares compounds with A3G deaminase;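 active = compounds giving 40% or more inhibition at 20 µM in any one of the three replicates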;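 also: plate controls were DMSO wells with UDG and oligo for no effect and DMSO wells lacking both for full effect; inhibitors lower the FAM signal released by uracil excision and alkaline cleavage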
An asterisk follows results filed as active; ? = inconclusive; nt = no result shown.

SMILES	ALR inh	A3G deaminase	PfM18AAP inh	CR mimetic SO	APOBEC3A inh	NRP1-CendR mod	A3G conf	UDG A3G counter
N/C(=N\OC(=O)/C=C/c1ccccc1)c1ccccn1	3	-1	2	98	7	-3	nt	nt
O=C(Cc1cccc2ccccc12)Nc1ccc(Br)cc1C(=O)O	nt	-4	-5	99	-4	-8	nt	nt
O=C(/C=C/c1cn(-c2ccccc2)nc1-c1cccnc1)N1CCCC1	nt	nt	-9	nt	nt	-1	nt	nt
CCC(C)c1ccc(OCC(=O)O)cc1 (stereo not given)	nt	-5	5	100	-5	2	nt	nt
Cc1cc([N+](=O)[O-])nn1CC(=O)NCCCN1CCOCC1	-2	-8	-4	88	1	8	nt	nt
O=C(O)c1cccc(-n2sc3ccccc3c2=O)c1	57	83*	nt	98	-1	-6	91*	-2
COCCCNC(=S)N(CCCO)Cc1cc2cc3c(cc2[nH]c1=O)OCO3	-30	48*	8	105	-1	9	0	-3
Cc1ccc(C(c2nnnn2CS(=O)(=O)c2ccc(C)cc2)N2CCN(c3ncccn3)CC2)cc1 (stereo not given)	2	71*	-1	116	1	7	2	nt
Cc1ccc(C(=O)c2c(NC(=O)CSc3nnc(N)s3)sc3c2CCCC3)cc1	2	45*	-8	100	0	33*	-3	nt
COc1ccccc1-c1nnc(SCC(=O)O)n1-c1ccccc1	-16	-6	-16	84	-3	6	nt	nt
Cc1noc(C)c1C(=O)Nc1ccc2c(c1)CCC2	-45	-5	2	99	2	7	nt	nt
CN=C1N(C)C[C@@H]2[C@@H]3C(=O)N(C)C(=O)[C@@H]3[C@](Cc3ccccc3)(C(=O)OC)N12	nt	9	nt	103	5	15	nt	nt
COc1ccc(Cl)cc1S(=O)(=O)Nc1ncn[nH]1	-9	-9	23	95	-2	6	nt	nt
Cc1noc(C)c1C(=O)Nc1nc(-c2ccc(F)cc2)cs1	55	1	nt	105	0	7	nt	nt
O=[N+]([O-])c1c(Nc2ccccn2)cc(Cl)c2nonc12	-53	45*	7	87	2	137	60*	nt
Cc1nc2nc(SCC(=O)NCCCN3CCOCC3)nn2c(C)c1Cc1ccccc1	3	-5	2	105	1	-3	nt	nt
CC1(C)OC(=O)C(=Cc2ccc(-c3ccc(S(N)(=O)=O)cc3)o2)C(=O)O1	?	40*	13	94	18	-34	47*	nt
CCN(CCNC(=O)C1CCN(c2nnc(-n3cccc3)s2)CC1)c1ccccc1	73	-2	5	106	-1	-3	nt	nt
O=C1C(=O)N(CCO)C(c2ccc(Br)cc2)/C1=C(\O)c1ccccc1 (stereo not given)	-2	45*	1	105	-7	-6	-59	-2
CC(C)C(C(=O)Nc1nccs1)c1ccccc1 (stereo not given)	-2	48*	-2	92	3	10	0	nt
Cc1ccc(S(=O)(=O)C(C#N)c2nc3ccccc3nc2N2CCCC2)cc1 (stereo not given)	7	45*	2	84	-4	-55	7	-3
Cc1cc(-c2n[nH]c(=S)n2/N=C/c2ccc(C)s2)n[nH]1	19	55*	17	89	5	-2	72*	-3
COc1ccc(C(=O)Nc2ccncc2)cc1S(=O)(=O)N1CCOCC1	-7	-9	nt	77	-1	-31	nt	nt
Cc1ccc(SCC(=O)NNC(=O)c2cncc(Br)c2)cc1	-11	-5	nt	110	-4	5	nt	nt
S=c1[nH]nc(C2CCCCC2)n1/N=C/c1ccccn1	96*	51*	15	100	-4	-4	79*	4
Cc1ccc(/C=N/n2c(-c3ccco3)n[nH]c2=S)s1	11	41*	14	87	-6	1	75*	1
